Measurements: the supplement of paper PMC6555819

Key:
Experiment in all cases: PBM binding z-score (relative to random genomic background probes); higher = stronger binding; sequences stand for … in GC…GCGATTGACAGCGTAGAATGAAGG
[1] = tested on: PPARg:RXRa DBDmut IVT, anti-RXR (DBD mutation: RXRa K156A/R161A, NR concentration 270 nM, RXRa partner concentration 90 nM)
Method in brief: (§1)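 Probes were double-stranded and carried 34-nt variable regions with direct-repeat seeds, single-nucleotide variants, half-site ablations and random human genomic background sequences, printed on custom Agilent 4×180K protein-binding microarrays. Arrays were incubated 1 h with ligand-free nuclear receptor dimers in PBS pH 7.4, 2% milk, 0.02% Triton X-100, 1 mM DTT, 0.2 mg/mL BSA and 0.4 mg/ml salmon testes DNA. Antibodies against each partner (one per run) detected binding, and scanned fluorescence was regression-normalized. Binding z-scores use the random background probes as reference.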

[2] = tested on: PPARg:RXRa IVT, anti-PPARg (NR concentration 270 nM, RXRa partner concentration 90 nM)
Method in brief: as §1

[3] = tested on: PPARg DBDmut:RXRa IVT, anti-PPARg (DBD mutation: PPARg1 K132A/R137A, NR concentration 270 nM, RXRa partner concentration 90 nM)
Method in brief: as §1

[4] = tested on: PPARg DBDmut IVT, anti-PPARg (DBD mutation: PPARg1 K132A/R137A, NR concentration 270 nM)
Method in brief: as §1

[5] = tested on: PPARg homodimer (NR concentration 180 nM)
Method in brief: as §1

[6] = tested on: PXR:RXRa (NR concentration 270 nM, RXRa partner concentration 90 nM)
Method in brief: as §1

[7] = tested on: PXR homodimer (NR concentration 270 nM)
Method in brief: as §1

[8] = tested on: RARa:RXR (NR concentration 270 nM, RXRa partner concentration 90 nM)
Method in brief: as §1

[9] = tested on: RARa homodimer (NR concentration 270 nM)
Method in brief: as §1

[10] = tested on: RARb:RXRa (NR concentration 270 nM, RXRa partner concentration 90 nM)
Method in brief: as §1

Sequence | PBM binding z-score [1] | PBM binding z-score [2] | PBM binding z-score [3] | PBM binding z-score [4] | PBM binding z-score [5] | PBM binding z-score [6] | PBM binding z-score [7] | PBM binding z-score [8] | PBM binding z-score [9] | PBM binding z-score [10]
CCTAGCTGGCCAGGGTCACTCAAGCATTTCGCTT | -0.189 | -0.187 | -0.962 | -0.97 | 0.811 | 2.53 | -0.342 | 3.04 | -0.133 | 2.35
GCTAGTTGGTCAGTAATAGGTCACACACCGGTCG | 1.6 | 2.79 | -0.0555 | -0.765 | 1.88 | 2.1 | 0.429 | 2.93 | 0.809 | 2.57
CGAACTAGGTCACAACAGGACAGTGAAGGATGAT | 8.41 | 8.69 | 2.32 | 1.05 | 1.54 | 1.85 | 0.241 | 1.87 | 0.573 | 3.79
CCAGACAGGTGAAAGGTAACTGAGTCTGGTACGC | 2.15 | 3.28 | -0.148 | -0.636 | 1.11 | 0.918 | -0.224 | 1.83 | 0.0845 | 1.28
CAGCCTAGGTAAGGGCCAGTATAGGAGGAACGTT | -0.707 | -0.473 | 0.308 | -0.484 | 0.0729 | -0.698 | -0.364 | -0.562 | -0.726 | -0.0366
CCTGCTAGGTCAATGGTTAGCTAAAGCAGCTCGC | 4.4 | 3.57 | -0.722 | -1.05 | 0.942 | 0.745 | -0.456 | 1.29 | -0.0432 | 3.74
GTACCAAGGTTAATAGGTCGTTGATGAGTAGGCG | 1.85 | 3.6 | 0.0971 | -0.158 | 2.1 | 1.69 | 0.273 | 2.82 | 0.938 | 2.5
CCTAGCAGGCCAGGGTCACTAAAGCATTTCGCTT | 0.051 | 0.519 | -1.03 | -1.22 | 0.403 | 2.21 | -0.725 | 2.96 | -0.568 | 2.35
CCTACTGTGCCATCAGGTCATTGATATCAACGTT | 4.55 | 4.14 | 2.09 | 1.29 | 2.2 | 2.45 | 1.76 | 2.79 | 2.21 | 2.25
GCAGCCAGGTGAAACGCAGGTAACTCAGGGTGGC | 1.32 | 1 | -1.26 | -1.53 | -1.44 | -0.698 | -1.29 | 0.121 | -2.03 | 0.362
TCTTGTAGATCAAGCAGGTTAAGAAGGCCTGAGT | 1.58 | 0.43 | 0.564 | 0.0402 | 0.079 | 0.386 | 0.0272 | 0.642 | -0.212 | 0.128
TAGCCTAGGTCAATGGGCCAGTATAGTACGCATC | 1.98 | 3.19 | -0.338 | -0.429 | 0.9 | 0.686 | -0.285 | 1.56 | 0.0956 | 3.67
AATACAGGGTCACTAGGCCATAGTAGGTACGAAT | 4.35 | 6.47 | 2.07 | 1.76 | 2.21 | 3.31 | 0.565 | 4.46 | 0.595 | 4.11
ATCGAAAGGTCGAGGTGGGTATAGAGAAAGGGAA | 0.271 | 1.55 | 0.846 | 1.16 | 2.17 | 2.99 | 0.988 | 3.5 | 1.9 | 4.34
CGTCCAAGGTCAGAGAGGTAAGTGAATGCCGAGT | 2.46 | 2.1 | -0.583 | -0.788 | 1.67 | 2.89 | 1.46 | 3.24 | 0.288 | 4.67
TCTTGTAGTTCAGCAGGTTAAGAAAGCTGGCCAA | 1.37 | 0.541 | -0.927 | 0.25 | 0.434 | 0.887 | 0.352 | 1.18 | 0.277 | 1.76
AGGATGAGGTTACCAAAGATCAGGGAAACGCTTG | 0.68 | 1.09 | 0.557 | 0.461 | 1.12 | 1.47 | 0.27 | 2.02 | 0.36 | 2.12
ATATGTAGGTTAGCTGGGGTAATTCAGACTAGGC | 6.75 | 6.17 | 1.99 | 1.76 | 0.916 | 1.12 | 0.0639 | 1.44 | 0.818 | 1.02
TAGCCTAGGTCAGATCGGGCCATTATACGCTATA | 0.579 | 1.34 | -0.598 | -0.774 | 0.357 | 2.69 | -0.448 | 1.33 | -0.736 | 2.84
AGAATGAGGTTATTAAGATCTGGGAATTGCGGTC | 3.21 | 1.94 | 0.564 | 0.21 | 0.467 | 1.16 | 0.379 | 1.66 | -0.145 | 1.29
TCTAGTTGGTCAAAGCTCACACACTCGAAATGCG | 2.36 | 1.86 | 0.492 | 0.777 | 1.1 | 0.532 | -0.0371 | 0.758 | 0.56 | 1.01
TCTAGGAGGACACGAAAGGTCAGAGCTCGACATC | 2.31 | 2.52 | 0.115 | -0.502 | 2.04 | 4.08 | 0.408 | 4.32 | 1.42 | 4.35
TCTAGGTGGTCACGGAGGTCACACACGACGGGTA | 1.88 | 4.12 | 0.705 | 0.508 | 2.75 | 4.44 | 0.948 | 4.51 | 1.02 | 3.84
CAGCCGAGGTCAGGGCCAGTATAGGAGGAACGTT | 1.87 | 3.21 | 0.298 | -0.547 | 2.95 | 3.5 | 0.241 | 4.36 | 0.349 | 4.81
CGAACTAGGTCAGAACAGGACAGTGAGGGATGAT | 7.05 | 7.16 | 2.36 | 0.0779 | 0.578 | 0.829 | 0.211 | 1.06 | 0.238 | 2.94
